An excerpt weighted towards active compounds, which were near 4.5% of everything screened.
GRK2 aptamer HTS – compounds blocking aptamer binding on GRK2 – biochemical, human GRK2, bead flow cytometry, HTS, primary screen | Beta-adrenergic receptor kinase 1 (Homo sapiens), P25098 | FAM-aptamer displacement from GRK2 | inhibition of aptamer binding, % at 10 µM | hit rate 0.59% among 330,000;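 active means inhibition of aptamer binding above 40%, roughly 3 SD of noise, on plates passing a quality check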;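 further: median bead fluorescence of bound FAM aptamer so fluorescent compounds give negative values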
Target sequence (P25098 whole entry, looked up): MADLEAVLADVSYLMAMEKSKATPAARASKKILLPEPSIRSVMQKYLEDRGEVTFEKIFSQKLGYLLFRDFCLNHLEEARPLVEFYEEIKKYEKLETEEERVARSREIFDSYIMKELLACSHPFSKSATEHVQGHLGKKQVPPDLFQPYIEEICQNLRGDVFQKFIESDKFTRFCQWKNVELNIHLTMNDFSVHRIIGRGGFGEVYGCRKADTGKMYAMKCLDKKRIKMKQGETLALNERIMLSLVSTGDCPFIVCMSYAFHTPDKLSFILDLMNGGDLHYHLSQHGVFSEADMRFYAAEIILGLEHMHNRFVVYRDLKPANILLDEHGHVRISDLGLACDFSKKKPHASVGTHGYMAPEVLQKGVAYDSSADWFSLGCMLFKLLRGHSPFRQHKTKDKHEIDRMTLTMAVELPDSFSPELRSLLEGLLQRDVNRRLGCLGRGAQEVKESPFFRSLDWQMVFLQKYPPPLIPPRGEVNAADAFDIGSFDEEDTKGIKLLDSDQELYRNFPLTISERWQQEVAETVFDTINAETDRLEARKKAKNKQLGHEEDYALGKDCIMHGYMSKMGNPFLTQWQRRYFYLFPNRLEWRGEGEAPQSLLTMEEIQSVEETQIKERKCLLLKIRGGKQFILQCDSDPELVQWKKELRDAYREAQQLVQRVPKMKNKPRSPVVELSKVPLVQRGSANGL
Rtt109 Vps75 – inhibitors of C. albicans Rtt109/Vps75 HAT, primary screen, biochemical, ThioGlo CoA-SH fluorescence, plate reader. hit rate 0.16% among 330,000. Histone acetyltransferase RTT109 (Candida albicans (strain SC5314 / ATCC MYA-2876)), …. purified Rtt109/Vps75, 4 h. AID 540336, 2011. inhibition, % at 34.9 µM;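 active means inhibition of at least 50% in every replicate; inconclusive means best replicate reaches 50% inhibition but some replicates fall short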
Efflux pump inh – inhibitors of Candida efflux pumps in yeast, primary screen, S. cerevisiae, Nile Red, multiplex. hit rate 0.44% among 330,000. AID 485275, 2010. inhibition, % at 10 µM. S. cerevisiae Candida pump triplex;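 active means plate passing quality check with inhibition over a set limit, or well fluorescence over plate mean plus 4 SD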;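 further: Nile Red retained in pooled yeast measured as flow cytometry median fluorescence; higher means more Nile Red kept so more efflux inhibition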
ALR inh – inhibitors of human ALR sulfhydryl oxidase, primary screen, biochemical, H2O2 detection, HRP-luminol luminescence, single point; hit rate 3.8% among 290,000; inhibition, % (test concentration not listed); FAD-linked sulfhydryl oxidase ALR (Homo sapiens), P55789; purified ALR, DTT oxidation; AID 485317, 2010;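 active means mean replicate inhibition above about 79%, with every replicate also reaching it, limit read from the data; inconclusive means only one of the two criteria met; inactive means mean below limit and not every replicate reaching it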
HDAC3 inhib – HDAC3 deacetylase inhibitors, primary screen, biochemical, fluorescence, cell-free homogeneous; recombinant HDAC3, fluorogenic peptide/trypsin coupled; AID 2718, 2010; inhibition, % at 8.3 µM; hit rate 0.15% among 320,000; Histone deacetylase 3 (Homo sapiens), O15379; in the data active means inhibition above about 26%, passing the limit was not always enough; inconclusive means no clear call, values can overlap the other calls
Rce1 inh – yeast Rce1p protease inhibitors, primary screen, biochemical, fluorescence, cell-free homogeneous; calls only; hit rate 0.27% among 290,000; yeast membranes, quenched prenylated peptide cleavage fluorescence;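 active means fall in fluorescence gain of 50% or more versus controls, with final raw signal at or below 3038400; inconclusive means same 50% fall but final raw signal above 3038400; inactive means fall in fluorescence gain under 50%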
Numbers stand for hits.

What do the screens show for `O=C(c1cnc2n(c1=O)CCS2)N1CCN(C(c2ccccc2)c2ccc(Cl)cc2)CC1` (centres undefined)?
GRK2 aptamer HTS: inactive; Rtt109 Vps75: inactive; Efflux pump inh: inactive; ALR inh: inactive; Rce1 inh: active

How did CCOC(=O)c1c(C)[nH]c(C)c1C(=O)CSc1nc2ccccc2c(=O)n1-c1ccc(C)cc1 do in these assays?
GRK2 aptamer HTS: inactive; Rtt109 Vps75: inactive; Efflux pump inh: inactive; ALR inh: inactive; HDAC3 inhib: 31; Rce1 inh: inactive

Results for COc1ccc(S(=O)(=O)/N=C2/NC(=O)/C(=C/c3ccco3)S2)cc1 ?
GRK2 aptamer HTS: inactive; Rtt109 Vps75: inactive; Efflux pump inh: inactive; ALR inh: 98.7; HDAC3 inhib: inactive; Rce1 inh: inactive

What do the screens show for `COc1cc(C)c(N)cc1C(C)C`?
GRK2 aptamer HTS: inactive; Rtt109 Vps75: inactive; Efflux pump inh: inactive; ALR inh: 98.3; HDAC3 inhib: inactive; Rce1 inh: inactive

What do the screens show for `N#Cc1ccc(OCC(=O)NCC(c2cccs2)N2CCOCC2)cc1` (centres undefined)?
GRK2 aptamer HTS: inactive; Rtt109 Vps75: inactive; Efflux pump inh: inactive; ALR inh: inactive; HDAC3 inhib: inactive; Rce1 inh: inactive

How did Cc1nc(N)sc1N=Nc1ccc(F)cc1 do in these assays?
GRK2 aptamer HTS: inactive; Rtt109 Vps75: inactive; Efflux pump inh: inactive; ALR inh: 98; HDAC3 inhib: inactive; Rce1 inh: inactive

What do the screens show for `COc1ccc(OCC(O)CN2CCNCC2)cc1` (centres undefined)?
GRK2 aptamer HTS: inactive; Rtt109 Vps75: inconclusive; Efflux pump inh: inactive; ALR inh: inactive; HDAC3 inhib: inactive; Rce1 inh: inactive

Results for O=C(/C=C/c1ccc(O)cc1)c1ccccc1 ?
GRK2 aptamer HTS: inactive; Rtt109 Vps75: inactive; Efflux pump inh: inactive; ALR inh: 99; HDAC3 inhib: inactive; Rce1 inh: inactive

Results for COc1cc([C@@H]2OC[C@@H]3[C@H]2CO[C@@H]3c2ccc3c(c2)OCO3)ccc1O ?
GRK2 aptamer HTS: inactive; Rtt109 Vps75: inactive; Efflux pump inh: inactive; ALR inh: inactive; HDAC3 inhib: inactive

Results for O=C(NCc1ccc2c(c1)OCO2)c1cc(-c2ccccc2)c(N2CCOCC2)s1 ?
GRK2 aptamer HTS: inactive; Rtt109 Vps75: inactive; Efflux pump inh: inactive; ALR inh: inactive; HDAC3 inhib: inactive; Rce1 inh: inactive

What do the screens show for `O=C(N/N=C/c1ccc(O)cc1)c1cccc(N/N=C/c2ccc(O)cc2)c1`?
GRK2 aptamer HTS: inactive; Rtt109 Vps75: inactive; Efflux pump inh: inactive; HDAC3 inhib: inactive; Rce1 inh: inactive

What do the screens show for `Cc1cccc(NC(=O)Nc2ccc(S(=O)(=O)Nc3onc(C)c3C)cc2)c1`?
GRK2 aptamer HTS: inactive; Rtt109 Vps75: inactive; Efflux pump inh: inactive; ALR inh: inactive; HDAC3 inhib: inactive

What do the screens show for `CCN1C(=O)C(=O)N(CC(=O)c2cc(C)n(C3CC3)c2C)C1=O`?
GRK2 aptamer HTS: inactive; Rtt109 Vps75: inactive; Efflux pump inh: inactive; ALR inh: 89; HDAC3 inhib: inactive

Results for COc1ccccc1C(=O)NCC(=O)N/N=C/c1cn[nH]c1-c1ccccc1 ?
GRK2 aptamer HTS: inactive; Rtt109 Vps75: inactive; Efflux pump inh: inactive; ALR inh: inactive; HDAC3 inhib: inactive; Rce1 inh: inactive

How did O=C1N=C(C=c2ccc(=Cc3[nH]c(=O)[nH]c3O)cc2)C(=O)N1 do in these assays?
GRK2 aptamer HTS: inactive; Efflux pump inh: inactive; ALR inh: inactive; HDAC3 inhib: inactive; Rce1 inh: inactive

How did FC(F)(F)C(F)(F)C(F)(F)c1nnc2ccc(N3CCOCC3)nn12 do in these assays?
GRK2 aptamer HTS: inactive; Rtt109 Vps75: inactive; Efflux pump inh: inactive; ALR inh: inactive; HDAC3 inhib: inactive

What do the screens show for `O=C(Nc1ccc(N2CCOCC2)c(Cl)c1)c1cc2ccccc2o1`?
GRK2 aptamer HTS: inactive; Rtt109 Vps75: inactive; Efflux pump inh: inactive; ALR inh: inactive; HDAC3 inhib: inactive; Rce1 inh: active

Results for Cc1ccccc1NC(=S)N/N=C/c1ccc(O)cc1O ?
GRK2 aptamer HTS: inactive; Rtt109 Vps75: inactive; Efflux pump inh: inactive; ALR inh: 98.6; HDAC3 inhib: inactive; Rce1 inh: inactive

Results for CC(C)Oc1ccc(CN2CCC(n3nccc3NC(=O)C3CC3)CC2)cc1 ?
GRK2 aptamer HTS: inactive; Rtt109 Vps75: inactive; Efflux pump inh: inactive; ALR inh: inactive; HDAC3 inhib: inactive; Rce1 inh: inactive

How did CCOc1cccc(-c2c(C(=O)N/N=C/c3cccs3)nnn2-c2nonc2N)c1 do in these assays?
GRK2 aptamer HTS: inactive; Rtt109 Vps75: inactive; Efflux pump inh: inactive; ALR inh: inactive; HDAC3 inhib: inactive; Rce1 inh: active

What do the screens show for `Cc1ccccc1S(=O)Cc1ccc(C(=O)N2CCN(C(=O)c3ccco3)CC2)o1` (centres undefined)?
GRK2 aptamer HTS: inactive; Rtt109 Vps75: inactive; Efflux pump inh: inactive; ALR inh: inactive; HDAC3 inhib: inactive; Rce1 inh: inactive

How did Cc1cccc(N/N=C/c2ccncc2)c1 do in these assays?
GRK2 aptamer HTS: inactive; Rtt109 Vps75: inactive; Efflux pump inh: inactive; ALR inh: 99; HDAC3 inhib: inactive; Rce1 inh: inactive

Results for Cc1cccc(CCNC(=O)CCc2nc(-c3ccccc3F)no2)c1 ?
GRK2 aptamer HTS: inactive; Rtt109 Vps75: inactive; Efflux pump inh: inactive; ALR inh: inactive; HDAC3 inhib: inactive

Results for O=C(CSc1nc(CCC2CCCC2)nc2ccccc12)NCc1ccc2c(c1)OCO2 ?
GRK2 aptamer HTS: inactive; Efflux pump inh: inactive; ALR inh: 99.9; HDAC3 inhib: inactive; Rce1 inh: inactive

How did CC1CCCN(C2(O)C(=O)Nc3ccc([N+](=O)[O-])cc32)C1 (centres undefined) do in these assays?
GRK2 aptamer HTS: inactive; Efflux pump inh: inactive; ALR inh: inactive; HDAC3 inhib: inactive; Rce1 inh: inactive

What do the screens show for `O=C(Cc1ccc(O)cc1)N/N=C/c1cccnc1`?
GRK2 aptamer HTS: inactive; Rtt109 Vps75: inactive; Efflux pump inh: inactive; ALR inh: inactive; HDAC3 inhib: inactive; Rce1 inh: inactive

Results for CCOc1ccc2nc(NCCO)[nH]c2c1 ?
GRK2 aptamer HTS: inactive; Rtt109 Vps75: inactive; Efflux pump inh: inactive; ALR inh: inactive; HDAC3 inhib: inactive; Rce1 inh: inactive

Results for COc1ccc(S(=O)(=O)Cc2ccc(C(=O)N3CCN(c4ccccc4)CC3)o2)cc1 ?
GRK2 aptamer HTS: inactive; Rtt109 Vps75: inactive; Efflux pump inh: inactive; ALR inh: 88.5; HDAC3 inhib: inactive; Rce1 inh: inactive
